Results as given in PubChem BioAssay (NCATS).
Inconclusive results are not listed. Calls of active or inactive are those of the source. The call rests on the fitted dose curve; in most records, active means well fitted inhibition curve with a large enough effect; inconclusive means small, poorly fitted or top-dose-only effect; inactive means flat fitted curve, though single readings scatter.

Experiments:
Assay in all cases: qHTS profiling for inhibitors of Plasmodium falciparum proliferation (AID 504749); further: nearly all actives have a fitted effect of over 60% in size
Conditions in all cases: P. falciparum in erythrocytes, SYBR Green DNA, 72 h; series mostly up to 28.7 µM
ATS95 = tested on: ATS95
Procedure, shortened: (§1)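 P. falciparum-infected erythrocytes (0.3% parasitemia, 2.5% hematocrit) incubated with compound 72 h at 37 C, 5% CO2. Parasite DNA detected by SYBR Green after lysis, overnight at room temperature; normalised to 0.29 uM artemisinin and DMSO.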

C2A = tested on: C2A
Procedure, shortened: as §1

CP185 = tested on: CP185
Procedure, shortened: as §1

CP191 = tested on: CP191
Procedure, shortened: as §1

CP192 = tested on: CP192
Procedure, shortened: as §1

CP194 = tested on: CP194
Procedure, shortened: as §1

CP201 = tested on: CP201
Procedure, shortened: as §1

CP203 = tested on: CP203
Procedure, shortened: as §1

CP211 = tested on: CP211
Procedure, shortened: as §1

CP215 = tested on: CP215
Procedure, shortened: as §1

CP217 = tested on: CP217
Procedure, shortened: as §1

CP237 = tested on: CP237
Procedure, shortened: as §1

CP238 = tested on: CP238
Procedure, shortened: as §1

CP247 = tested on: CP247
Procedure, shortened: as §1

CP250 = tested on: CP250
Procedure, shortened: as §1

CP252 = tested on: CP252
Procedure, shortened: as §1

CP256 = tested on: CP256
Procedure, shortened: as §1

CP260 = tested on: CP260
Procedure, shortened: as §1

CP262 = tested on: CP262
Procedure, shortened: as §1

CP265 = tested on: CP265
Procedure, shortened: as §1

Measured: Potency

N[C@H](CC(=O)O)C(=O)O
inactive: all assays above

NCC(O)CC(=O)O (stereo not given)
inactive: all assays above

CC1CCC(NC(=O)N(CCCl)N=O)CC1 (stereo not given)
inactive: all assays above

C[C@H](O)CN(C)C
inactive: all assays above

COC(=O)CC[C@H](N)C(=O)O
inactive: all assays above

COc1cc2c(cc1OC)[C@@H](Cc1cc(OC)c(OC)c(OC)c1)[N+](C)(CCCOC(=O)CC/C=C/CCC(=O)OCCC[N+]1(C)CCc3cc(OC)c(OC)cc3[C@H]1Cc1cc(OC)c(OC)c(OC)c1)CC2 (stereo not given in full)
inactive: all assays above

NCCO/C=C/[C@H](N)C(=O)O
inactive: all assays above

O=C(CCCCCCCCCCCCC1CCCC1)Nc1ccc(S(=O)(=O)c2ccc(NC(=O)CCCCCCCCCCCCC3CCCC3)cc2)cc1
inactive: all assays above

CC(C)c1ncc([N+](=O)[O-])n1C
inactive: all assays above

Cc1c(Cl)cccc1Nc1ncccc1C(=O)O
inactive: all assays above

OC/C=C/c1ccccc1
inactive: all assays above

CCN(CC)CCOc1ccccc1OC
inactive: all assays above

CC(C)CCC[C@@H](C)[C@H]1CC[C@H]2[C@@H]3CC=C4C[C@@H](O)CC[C@]4(C)[C@H]3CC[C@]12C
inactive: all assays above
